# Data published in PubChem BioAssay AID1566 (Sanford-Burnham Center for Chemical Genomics, 2009).
# About 1,800 (0.62%) of roughly 290,000 compounds were called active. No stated cut-off is given here; in the data, active means inhibition above about 50%; inactive means the rest. Shown is part of a subset that was picked to be rich in actives.
# Assay: NOD2 signaling inhibitors, cell-based, luminescence, uHTS, HEK293 (AID 1566)
# Conditions: HEK293 NOD2/NF-kB luciferase reporter, at 4 µM, stronger effect = higher value
row,SMILES,inhibition
1,Cc1cc(C=C2C(=O)CCCC2=O)c(C)n1-c1ccccc1,1.8% (inactive)
2,CC(C)(C)CC(=O)Nc1ccccc1N1CCN(c2ccccc2)CC1,-19.6% (inactive)
3,C(=N\Nc1ccccn1)/c1ccc2c(c1)OCCO2,-125% (inactive)
4,N#C/C(=C(/O)COC(=O)c1ccccc1O)c1nc2ccccc2s1,52.7% (active)
5,OCCN1CCN(CC(O)COc2ccc(C34CC5CC(CC(C5)C3)C4)cc2)CC1 (stereo not given),6% (inactive)
6,O=C(Oc1cccc2cccnc12)c1cccc([N+](=O)[O-])c1,11.2% (inactive)
7,Cc1ccc(CCNC(=O)c2cc(-c3ccncc3)nc3ccc(S(=O)(=O)N4CCOCC4)cc23)cc1,-13.8% (inactive)
8,Cn1c(C(=O)N2CCN(c3ccc(F)cc3)CC2)cc2ccccc21,1.5% (inactive)
9,CCn1cc([N+](=O)[O-])c(C(=O)Nc2nc(-c3ccc(C)c(C)c3)c(C)s2)n1,13% (inactive)
10,Cc1ccc(S(=O)(=O)N2CCN3CCCC3C2)cc1 (stereo not given),17.2% (inactive)
11,NC(=O)C1CCN(C(=O)C2CCC(=O)N(C3CCCCCC3)C2)CC1 (stereo not given),-3.9% (inactive)
12,Cc1cc(Cl)c(S(=O)(=O)N2CCCC2)cc1OCC(=O)NC1CCCCC1,32.3% (inactive)
13,COCCN=C1NN=C(c2cc(C)n(CC3CCCO3)c2C)CS1 (stereo not given),19.4% (inactive)
14,CCOC(=O)CN1C(=O)S/C(=C/c2ccc(O)c([N+](=O)[O-])c2)C1=O,-11.2% (inactive)
15,COc1ccc(N(CC(=O)Nc2ccc(C)c(C)c2)C2=NC3CS(=O)(=O)CC3S2)cc1 (stereo not given),10.8% (inactive)
16,COc1ccc(C)cc1S(=O)(=O)N(CC(N)=O)Cc1ccccc1,-4.4% (inactive)
17,Cc1ccc(-n2nnc3c(=O)n(CC(=O)NCc4ccco4)cnc32)cc1,17.7% (inactive)
18,COC(=O)COc1ccc(S(=O)(=O)Nc2cc([N+](=O)[O-])ccc2C)cc1,8.7% (inactive)
19,COc1ccc(COC(=O)C2=C(C)NC(=O)NC2c2ccc(F)cc2)cc1 (stereo not given),50.5% (active)
20,COC(=O)CNc1nc(C2CC2)nc2c1nnn2Cc1ccccc1Cl,7.3% (inactive)
21,COc1ccc2cnn(CCOc3ccccc3)c(=O)c2c1OC,-68.5% (inactive)
22,Cc1ccc(OCc2cc(C(=O)N3CCN(C)C[C@@H]3c3ccccc3)no2)cc1C,-27.5% (inactive)

row,SMILES,inhibition
1,CCOC(=O)c1cnc2nc(C)[nH]n2c1=O,-11% (inactive)
2,COc1ccccc1N1CCN(C(=O)c2sc3nc(C)nc(N4CCN(c5ccccn5)CC4)c3c2C)CC1,16% (inactive)
3,CCc1nnc(NC(=O)c2ccc(S(=O)(=O)N3CCc4ccccc4C3)cc2)s1,25.4% (inactive)
4,CC(C)Cn1c(=O)c(C(=O)Nc2ccccc2S(N)(=O)=O)c(O)c2ccccc21,22.9% (inactive)
5,CCN1C(=O)/C(=C\c2ccc(-c3cccc(C(=O)OC)c3)o2)SC1=Nc1ccc(C(=O)O)cc1,4.2% (inactive)
6,Cc1cc(C(C)(C)C)cc(C)c1C[n+]1ccc2ccccc2c1,52.3% (active)
7,CCN(CC)CCNC(=O)c1ccc(NC(=O)Nc2cccc3ccccc23)cc1,-10.7% (inactive)
8,Cc1ccc(NC(=O)c2cc(C)nc3ccccc23)c(C)c1,1.4% (inactive)
9,Cc1ccc(C(=O)C[n+]2ccc3ccccc3c2)cc1,9% (inactive)
10,CC1CCCN(c2ncnc3c2cnn3-c2ccccc2)C1 (stereo not given),-14.2% (inactive)
11,CCCCN(Cc1ccco1)C(=O)c1cc2c(=O)[nH]c3ccc(C)cc3c2s1,34.9% (inactive)
12,C=CCn1c(-c2cccn(Cc3cccc(Cl)c3)c2=O)n[nH]c1=S,12.9% (inactive)
13,CCOC(=O)N1CCN(C(=O)c2ccccc2NC(=O)c2ccc(C(C)(C)C)cc2)CC1,4.9% (inactive)
14,Cc1cc(/C=C2\SC(=O)N(C)C2=O)c(C)n1-c1ccc(O)cc1,0.7% (inactive)
15,COc1ccccc1C(=O)Nc1ccc(C(=O)c2ccccc2)cc1,4.1% (inactive)
16,Cc1oc(-c2ccc3c(c2)OCCO3)cc1C(=O)O,79% (active)
17,Cc1sc2ncnc(NCC(c3ccccc3)N(C)C)c2c1C (stereo not given),10.2% (inactive)
18,COc1ccc(Cn2c(C3CC3)nc3ccc(NC(=O)c4ccco4)cc3c2=O)cc1,-43.8% (inactive)
19,CC1CCc2sc3ncnc(N4CCN(C)CC4)c3c2C1 (stereo not given),12.6% (inactive)
20,CCOc1ccc(NC(=O)CC2C(=O)N(c3ccccc3)C(=O)N2CCc2cccs2)cc1 (stereo not given),23.4% (inactive)
21,NC(=O)c1cccnc1Nc1ccccc1F,-1.6% (inactive)
22,O=C(CCSc1nc(-c2ccco2)cc(C(F)(F)F)n1)N1CCN(c2ccccc2)CC1,-17.1% (inactive)

row,SMILES,inhibition
1,O=C(Nc1nncs1)C1COc2ccccc2O1 (stereo not given),-9% (inactive)
2,Cc1ccc(C(=O)NNC(=O)c2ccc(NC(=O)C(C)(C)C)cc2)cc1,8.3% (inactive)
3,Nc1nc(N2CCCCC2)nc2ccccc12,-20.9% (inactive)
4,O=C(Nc1ccc(N2CCOCC2)cc1)Nc1cnsn1,-3.9% (inactive)
5,Cc1cccc(-n2ncc3c(N(C)Cc4ccccc4)ncnc32)c1,-120% (inactive)
6,O=C(c1ccc(Cl)cc1)N1CCCCC(Sc2nnc(-c3ccc4c(c3)OCO4)o2)C1=O (stereo not given),29.1% (inactive)
7,COc1ccc(CNC2CCSc3ccccc32)cc1OC (stereo not given),23.3% (inactive)
8,Cc1oc(-c2ccc(Cl)cc2)nc1CN1CCCN(C(=O)c2ccco2)CC1,18.6% (inactive)
9,O=C(c1ccncc1)c1ccc(NS(=O)(=O)c2ccc(Br)s2)cc1,23.1% (inactive)
10,Cc1ccc(OCC(=O)c2cc(C)n(C3CC3)c2C)c([N+](=O)[O-])n1,11.3% (inactive)
11,O=C(NC(O)C(=O)c1ccccc1)c1cccs1 (stereo not given),10% (inactive)
12,O=Nc1c2cc(-c3ccccc3)[nH]nc-2c2ccccc12,-167% (inactive)
13,CC1CCc2c(sc(NC(=O)c3ccco3)c2C(=O)O)C1 (stereo not given),36.1% (inactive)
14,CC(NC(=O)C1CCCO1)c1ccccc1 (stereo not given),3.6% (inactive)
15,O=C(CN1C(=O)c2ccccc2S1(=O)=O)c1cccc(Br)c1,0.6% (inactive)
16,Cc1ccc(C(=O)N2CCCC(Nc3ccc(C)c(C)c3)C2)c(=O)[nH]1 (stereo not given),9.6% (inactive)
17,COc1ccc(N2CCN(C(=O)Cn3c(=O)[nH]c4ccsc4c3=O)CC2)cc1,0.6% (inactive)
18,Cc1ccc(C(=O)N/C(=C\c2ccc(-c3ccccc3[N+](=O)[O-])o2)C(=O)NCCN(C)C)cc1,50.5% (active)
19,O=C(O)c1ccccc1C(=O)Nc1ccc(Oc2ccccc2)cc1,7.7% (inactive)
20,OC(c1cccc(Cl)c1)c1nccc2ccccc12 (stereo not given),2.5% (inactive)
21,O=C(N/N=C/c1ccccc1O)C1CC(=O)N(c2ccc(F)cc2)C1 (stereo not given),59.3% (active)
